TRHR ag: activates the human TRH receptor. TRHR cells, calcium flux fluo-8, FDSS agonist mode. activation, % at 2 µM. actives 0.18% (n = 360,000). AID 493084; in the data active = activation above about 30%; also: 0% is about no effect
Target sequence (P34981 whole entry, looked up): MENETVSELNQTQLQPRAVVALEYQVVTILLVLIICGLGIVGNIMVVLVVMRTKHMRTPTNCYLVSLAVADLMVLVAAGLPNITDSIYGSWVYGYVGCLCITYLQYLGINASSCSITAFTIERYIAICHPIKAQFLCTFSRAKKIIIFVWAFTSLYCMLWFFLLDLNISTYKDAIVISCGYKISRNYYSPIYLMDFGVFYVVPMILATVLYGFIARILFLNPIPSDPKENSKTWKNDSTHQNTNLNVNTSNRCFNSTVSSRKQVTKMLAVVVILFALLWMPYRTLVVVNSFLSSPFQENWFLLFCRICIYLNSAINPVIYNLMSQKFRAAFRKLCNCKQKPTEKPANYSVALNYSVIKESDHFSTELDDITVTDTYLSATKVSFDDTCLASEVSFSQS
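Read-out: compound-evoked intracellular calcium rise in TRHR cells, fluo-8 dye, kinetic FDSS fluorescence at 1 s/cycle following a 10-cycle baseline. Cells cultured overnight before dye loading (30 min–1.5 h, RT).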
TRPML1 inh: human mucolipin-1 channel inhibition; Q9GZU1; TRPML1-inducible cells, Ca2+ dye fluorescence, FDSS; active compounds read low; inhibition of EC80 agonist-evoked calcium signal; activity change, negative = inhibition, % (no concentration beside the values); actives 0.02% (n = 390,000); AID 624415; in the data active = activity change below about -50%; inconclusive = between about -30% and that limit;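 also: stimulus is agonist 54-4 at its EC80 concentration; % is scaled to controls: 0 for no effect and ±100 for the full control effect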
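Calcium fluorescence in TRPML1-DL cells induced overnight with Tet: a 110 s read after compound pin addition, then a 110 s antagonist read after challenge with 54-4 at 4 uM final (EC80).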
TRPML1 agonist: human mucolipin-1 channel agonism; activation, % (test concentration not listed); AID 624414; TRPML1-expressing cells, Ca2+ dye fluorescence, FDSS; actives 0.12% (n = 410,000); Q9GZU1; in the data active = activation above about 50%; inconclusive = mostly about 30% to 49%; also: 0% is about no effect
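Tet-induced TRPML1-DL cells, 1,500 per well, cultured overnight, were loaded with a no-wash Ca2+ dye for 45–90 min. Calcium fluorescence was recorded on the FDSS for 110 s after compound addition, before the EC80 agonist (4 uM 54-4) was added.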
TRPV1 ag: human TRPV1 agonism; AID 540275; Q8NER1; actives 0.19% (n = 320,000); activation, % at 8.33 µM; TRPV1-expressing cells, Fluo-8 calcium influx, agonist mode; in the data active = activation above about 80%; inconclusive = between about 30% and that limit; also: 0% is about no effect
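TRPV1-expressing cells were cultured overnight at 35.5C and loaded with Fluo-8 calcium dye for 40 to 90 min at room temperature. After a 10 s baseline, compound was added and calcium influx was read kinetically for 3 min (ex 480/em 520 nm).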
TRHR enhancer: allosterically enhances the human TRH receptor; TRHR cells, fluo-8 calcium fluorescence, EC20 TRH enhancement; enhancement, % at 2 µM; actives 0.66% (n = 360,000); AID 493056; in the data active = enhancement above about 30%; also: 0% is about no effect
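Enhancer read-out: after compound pinning and an initial kinetic agonist-mode read, an EC20 of TRH (10 nM final) was injected and fluo-8 calcium signal (Ex 480/Em 530) followed at 1 s/cycle for 100 cycles in TRHR-expressing cells.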
TRPV1 potentiator: potentiators of human vanilloid receptor 1 (TRPV1) | Q8NER1 | TRPV1-expressing cells, Fluo-8 calcium influx, capsaicin EC20 potentiation | potentiation, % at 8.33 µM | actives 0.02% (n = 320,000); in the data active = potentiation above about 80%; inconclusive = between about 30% and that limit; also: 0% is about no effect
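Fluo-8 calcium influx in TRPV1-expressing cells, kinetic read (ex 480/em 520 nm). Compound added and read 3 min for agonist activity, followed by capsaicin at EC20 final and 2 min further read for enhancement.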
Numbers without * were called inactive; ? = inconclusive; . = not tested or not shown; ! = a repeat was not active. Compounds with a hit are over-represented: about 0.99% of the library has one in this group of screens.

SMILES	TRHR ag	TRPML1 inh	TRPML1 agonist	TRPV1 ag	TRHR enhancer	TRPV1 potentiator
CC(=O)N1CCOc2ccc(S(=O)(=O)N3CCC(C)CC3)cc21	-1	-59*	0	-3	-4	15
N#Cc1ccc(S(=O)(=O)N2CCN(S(=O)(=O)c3ccc4c(c3)OCCO4)CC2)cc1	1	.	.	.	-4	.
O=C(Cc1ccc(Br)cc1)NO	.	.	-1	.	.	.
COc1cc(OC)c2c(C)c(CC(=O)N3CCCCC3)c(=O)oc2c1	0	-6	0	.	35*	.
Cc1cc2nccc(C)c2cc1C	.	.	0	.	.	.
COc1ccc(-c2[nH]ncc2C(=O)NCc2cccc(F)c2)cc1	-1	-12	1	.	37*	.
CCCn1c2ccccc2c2cnn(CC(=O)NCCc3ccc(S(N)(=O)=O)cc3)c(=O)c21	40*	4	1	.	-3	.
Cn1nc(-c2cccnc2)nc2c(=O)n(C)c(=O)nc1-2	.	.	-1	.	.	.
CCN(CC)CCN(CC)c1ccc(/C=C/c2ccnc3ccccc23)cc1	.	.	4	.	.	.
O=C1c2ccccc2-c2onc3ccc(NCc4ccco4)c1c23	63*	-15	21	14	7	5
Cc1nn(CC(=O)Nc2ccc3c(c2)nc(CCN2CCCCC2)n3C)c(=O)c2ccccc12	0	-11	3	0	5	7
CCCCOc1ccc(C(=O)Nc2cccc(C)n2)cc1	-1	11	1	?	-4	2
CC1(C)CCc2cc(O)ccc2O1	.	.	-1	.	.	.
O=C(COC(=O)c1cc(Cl)ccc1O)c1ccc2c(c1)OCO2	0	21	1	10	38*	-6
CN(C)/[N+]([O-])=N/Oc1ccc([N+](=O)[O-])cc1[N+](=O)[O-]	.	-13	1	.	.	.
Nc1cc(=O)[nH]c(=O)n1-c1ccc(Cl)cc1	0	-77*	-1	-4	0	16
O=c1c(Cl)c(Cl)cnn1Cc1nnc(-c2ccccc2Br)o1	1	10	-1	1	39*	-2
CCOC(=O)CC1=C(C(=O)OCC)C(c2cccnc2)C(C#N)=C(N)O1 (stereo not given)	0	12	0	3	33*	-2
CN1CCN(c2ccc(-c3cc(O)c4ncccc4c3)cc2)CC1	0	.	.	.	-1	.
Cc1ccc(S(=O)(=O)NCC(=O)NC2CCCCCC2)cc1	0	-8	0	?	34*	-11
COc1ccccc1/C=C/c1cncc(/C=C/c2ccccc2OC)c1	.	.	0	.	.	.
CCc1nc2ccccc2n2c(-c3ccc(C)cc3)c3c(=O)n(C)c(=O)n(C)c3c12	0	-2	0	.	-4	.
Cc1ccc(S(=O)(=O)NNC(=O)Nc2ccc(Cl)cc2)cc1	0	-6	1	7	-6	-7
Cc1ccc(Cl)cc1NC(=O)c1nnn(Cc2ccccc2)c1N	2	-4	-1	.	31*	.
CCOC(=O)[C@H]1[C@H]2COc3ccccc3[C@@H]2N2C(=O)c3ccc(C)cc3NC(=O)[C@@]12C	0	-7	0	93*	-4	-4
SMILES	TRHR ag	TRPML1 inh	TRPML1 agonist	TRPV1 ag	TRHR enhancer	TRPV1 potentiator
NS(=O)(=O)c1ccc(CCNC(=O)COC(=O)C2CCC2)cc1	0	6	2	4	33*	-13
COc1ccc(C)cc1NC(=O)C(OC(=O)CNC(=O)c1ccccc1)c1ccccc1 (stereo not given)	-1	.	.	.	-1	.
Cc1ccc(CCNC(=O)C23CN(Cc4ccccc4)CC2C(c2cccc([N+](=O)[O-])c2)=NO3)cc1 (stereo not given)	0	4	17	7	34*	17
COc1ccc(N2C(=O)C3C4C=CC(CC4)C3C2=O)c([N+](=O)[O-])c1 (stereo not given)	0	-13	0	5	39*	-4
Cc1ccc(Cn2c3ccccc3c3cnn(CC(=O)Nc4cc(Cl)ccc4C)c(=O)c32)cc1	0	-1	1	.	45*	.
O=C(c1cc(-c2ccc(Br)cc2)on1)N1CCOCC1	1	-5	0	99*	-3	-17
COC(=O)C1=C(C)NC(=O)NC1c1c(O)ccc2ccccc12 (stereo not given)	0	12	0	-3	35*	5
Cn1c2cc(S(C)(=O)=O)sc2c2cnn(Cc3ccccc3F)c(=O)c21	0	.	.	.	1	.
O=C(CCCn1c(=O)[nH]c2ccsc2c1=O)N1CCN(c2ccccn2)CC1	0	8	0	2	30*	2
O=C(CNC(=O)c1ccncc1)N/N=C/c1ccccn1	0	-2	1	-2	-3	5
Cc1nc(Nc2cccc(F)c2)c2oc3ccccc3c2n1	0	14	1	99*	-4	17
O=C(Nc1cc(Cl)cc(Cl)c1)C1CCC(=O)N1Cc1ccccc1Cl (stereo not given)	-1	-8	-1	-3	40*	6
COc1cc(CNc2ccc3[nH]c(=O)[nH]c3c2)ccc1OCc1c(F)cccc1Cl	3	-26	0	90*	5	-9
O=C(CC(C(=O)O)n1ccnc1)c1ccc(Cl)cc1 (stereo not given)	.	.	0	.	.	.
CN(C)c1ccc(/C=C/c2ccc3ccccc3n2)cc1	38*	-11	52*!	26	16	14
O=C(Nc1nccs1)[C@@H]1CC=C[C@@H]2CCN(Cc3ccc(Cl)c(Cl)c3)C(=O)[C@@H]21	.	.	0	.	.	.
O=C(C[N+]12CN3CN(CN(C3)C1)C2)c1ccc(O)c(O)c1	.	.	0	.	.	.
CS(=O)(=O)NN1C(=O)c2ccccc2NC1c1ccccc1O (stereo not given)	0	35	-1	0	-5	-1
CCN(CC)c1ccc2cc(-c3nc(-c4ccccc4F)no3)c(=O)oc2c1	65*	-18	11	.	4	.
Cc1nc2sc(C)c(C)n2c(=O)c1S(=O)(=O)N1CCN(c2ccccc2F)CC1	0	4	0	.	35*	.

Assay outcomes: PubChem BioAssay, National Center for Advancing Translational Sciences (NCATS)
